Source: PubChem (Broad Institute)
aSyn UTR act – Activators via SNCA 5'UTR binding, MLPCN. 300,000 tested, 7.1% active. alpha-synuclein 5'UTR reporter, activators screen. activity score, % (tested at 7.5 µM), hits read low; in the data active = activity score below about -60%
The depositor's hits bear a star. A selection follows.

SMILES	aSyn UTR act
CC1(c2ccc(NC(=O)c3ccccc3F)cc2)CC1(Cl)Cl (configuration not stated)	-195*
Cc1nc(NC(=O)C2CC3CCCC(C2)C3=O)sc1C (configuration not stated)	-80*
CCOC(=O)c1ccc(N/C=C\C(=O)c2cccc(OC)c2)cc1	-131*
O=C(Nc1ccnc(-c2cccnc2)n1)c1ccc(Cl)cc1	-117*
Oc1c(Br)cc(C2N=C(c3ccccc3)NO2)cc1Br (configuration not stated)	-65*
O=c1[nH]c2ccccc2n1CCCSc1cnc2ccccc2n1	-64*
CCOC(=O)c1[nH]c2ccc(OC)cc2c1NC(=O)c1ccccc1C(=O)O	-65*
COc1ccc2c(c1)C(=O)CC(c1ccc3c(c1)OCCO3)O2 (configuration not stated)	-272*
OCC1CCCN(C(=S)Nc2ccc(Nc3ccccc3)cc2)C1 (configuration not stated)	-130*
O=C(Nc1ccc(S(=O)(=O)N2CCOCC2)cc1)c1cc([N+](=O)[O-])ccc1Cl	-67*
COc1cc(/C=C2\SC(=S)N(CCC(=O)N3CCCCC3)C2=O)cc(OC)c1OC	-95*
Cc1c(Cl)cccc1Nc1nc(N)nc(CSc2ncccn2)n1	-77*
N#CCC(=O)N/N=C/c1ccc(OCc2ccccc2)cc1	-66*
O=C(NC(=S)Nc1cccc2[nH]ncc12)c1ccccc1	-176*
O=c1[nH]c(/C=C/c2ccccc2[N+](=O)[O-])nc2ccccc12	-190*
Cc1ccc(-c2cc(C(=O)NCc3ccccn3)c3ccccc3n2)cc1C	-124*
O=C(CC1Nc2ccccc2NC1=O)Nc1ccc2c(c1)OCO2 (configuration not stated)	-108*
CC(=O)Nc1cccc(-c2csc(Nc3ccc(Cl)cn3)n2)c1	-174*
COc1ccc(-c2oc3ncn(CCN4CCOCC4)c(=N)c3c2-c2ccc(OC)cc2)cc1	74
CCOC(=O)C1CCCN(C(=O)CC(C)c2ccccc2)C1 (configuration not stated)	-115*
COC(=O)C1CCN(C(=O)/C=C/c2ccccc2)CC1	-135*
COC(=O)CCC(=O)c1oc2ccc(OC)cc2c1N	-62*
CS(=O)(=O)c1ccc2nc(NC(=O)Nc3cccc(Cl)c3)sc2c1	-85*
Cc1ccc(C)c(NC(=S)c2ccc3ccccc3n2)c1	-288*
Cc1ccc(-c2csc(NC(CO)c3nc4ccccc4n3CCOCCO)n2)cc1 (configuration not stated)	-71*
SMILES	aSyn UTR act
COc1ccc(C(=O)N2CCn3c2nc2ccccc23)cc1	-108*
COc1ccc(C(=O)COC(=O)c2ccn(C)n2)cc1	-83*
COC(=O)c1ccc(/C=N/Nc2nc3ccccc3[nH]2)cc1	-176*
C=CCn1cccc(C(=O)Nc2ccc(OC)c(Cl)c2)c1=O	-84*
Cc1ccc(OCCn2c(=O)n(C)c3ccccc32)cc1	-123*
CC(C)C(=O)NNc1nc2ccccc2s1	-73*
CCOC(=O)N1CCN(C(=O)c2ccc3nc(N4CCC(C)CC4)sc3c2)CC1	-124*
COc1cc2ccccc2cc1C(=O)Nc1ccccc1Cl	-139*
COc1ccccc1CC(=O)NCc1csc(-c2cccs2)n1	-117*
Cc1ccc(C2CCN(C(=S)NC(C)(C)C)C2)cc1 (configuration not stated)	-93*
COc1cc(C(=O)Nc2ccc3ccccc3c2)cc(OC)c1OC	88
O=C(Nc1ccc(NC(=O)C2CCCCC2)nc1)c1ccccn1	-108*
c1ccc(CSc2nnc(SCc3ccccn3)s2)nc1	-118*
COc1ccc(-c2cc(=NC(CC(C)C)C(=O)O)c3cc(C)ccc3o2)cc1 (configuration not stated)	-153*
Cc1ccc(NC(=O)c2ccc([N+](=O)[O-])o2)c(C)c1	-74*
CC(=O)c1cc(C#N)c(SCC(=O)OC(C)(C)C)nc1C	-116*
CCOC(=O)N1CCN(C(=O)c2cc(COc3c(F)cccc3F)on2)CC1	-151*
CCc1ccc(Nc2ncccc2C#N)cc1	-68*
CC(=O)c1cccc(NC(=O)N2CCc3ccccc3C2)c1	-171*
c1ccc2nc(-c3ccc(N4CCOCC4)cc3)ccc2c1	104
O=C1NC(c2cccs2)Nc2sc3c(c21)CCCC3 (configuration not stated)	-131*
COc1cccc(NC(=O)CN(C)C(=O)CNC(=O)c2ccc(Oc3ccccc3)cc2)c1	-124*
Brc1ccc2nc(CSc3ncn[nH]3)cn2c1	-68*
CC(=O)c1c(C)[nH]c(C(=O)OCc2ccc(Br)cc2)c1C	-74*
O=[N+]([O-])c1cccc(-c2cn3ccccc3n2)c1	-93*
SMILES	aSyn UTR act
CC(=O)c1ccc(N2CCN(c3ncccn3)CC2)cc1	-125*
COc1ccc2cc(C(N)=O)c(=Nc3ccccc3)oc2c1	-90*
Cc1ccc(C(=O)NCC(=O)N2CCCC(C(F)(F)F)C2)s1 (configuration not stated)	-62*
c1ccn2cc(CSC3=NCCS3)nc2c1	-118*
NS(=O)(=O)c1ccc(N/N=C/C=C/c2ccccc2[N+](=O)[O-])cc1	-177*
Nc1c(C(=O)Nc2ccc(Br)cc2)sc2nc(-c3ccco3)ccc12	-171*
COc1ccc2nc(SCc3cccc(C)c3)nc(C)c2c1	-106*
Clc1ccc(-c2nc(NCCN3CCOCC3)c3ccccc3n2)cc1	-90*
COC(=O)c1cccc(NC(=S)Nc2cccc(Cl)c2Cl)c1	-69*
COc1ccc(/C=C2\SC(=S)N(CCCC(=O)N3CCOCC3)C2=O)cc1	56
COc1ccccc1NS(=O)(=O)c1ccc(-c2cc(C)no2)s1	-102*
